# Assay results published in article PMC4336329 (PLoS ONE, 2015).
# About 2,200 (0.71%) of roughly 310,000 compounds showed an effect of 50% or more. Effects have a minus sign here. This is one part of a sample in which strong results are shown more often than they occur.
# Target: human ether-à-go-go-related gene (hERG) potassium channel (human, UniProt Q12809)
# Experiment: primary screen, population patch clamp on CHO cells stably expressing hERG; higher = less effect of the substance
# Protocol: Briefly, Chinese hamster ovary (CHO) cells stably expressing the hERG channel were dislodged from tissue culture flasks and dispensed into PPC plates. […] During the recording, background leak currents were estimated by a 100 ms step to -80 mV from an initial holding potential of -70 mV and subtracted from the subsequent current measurement. The campaign was conducted in two phases using slight differences in recording protocol. In the first phase, the initial voltage pulse used a 100 ms step to -30 mV from a holding potential of -70 mV, a 2 s conditioning step to +25 mV, and a 2 s test step to -30 mV. During the second phase of the screen, the potential during the conditioning step was raised to +45 mV. In both phases of the campaign, a secondary voltage pulse was applied using the same parameters as the second phase initial pulse. The initial and secondary pulses were applied in the absence of compound, and upon application of 1 μM and 10 μM test concentrations. Small molecule effects on hERG current density were quantified by […].
# Sequence of human ether-à-go-go-related gene (hERG) potassium channel (Q12809 whole entry, looked up): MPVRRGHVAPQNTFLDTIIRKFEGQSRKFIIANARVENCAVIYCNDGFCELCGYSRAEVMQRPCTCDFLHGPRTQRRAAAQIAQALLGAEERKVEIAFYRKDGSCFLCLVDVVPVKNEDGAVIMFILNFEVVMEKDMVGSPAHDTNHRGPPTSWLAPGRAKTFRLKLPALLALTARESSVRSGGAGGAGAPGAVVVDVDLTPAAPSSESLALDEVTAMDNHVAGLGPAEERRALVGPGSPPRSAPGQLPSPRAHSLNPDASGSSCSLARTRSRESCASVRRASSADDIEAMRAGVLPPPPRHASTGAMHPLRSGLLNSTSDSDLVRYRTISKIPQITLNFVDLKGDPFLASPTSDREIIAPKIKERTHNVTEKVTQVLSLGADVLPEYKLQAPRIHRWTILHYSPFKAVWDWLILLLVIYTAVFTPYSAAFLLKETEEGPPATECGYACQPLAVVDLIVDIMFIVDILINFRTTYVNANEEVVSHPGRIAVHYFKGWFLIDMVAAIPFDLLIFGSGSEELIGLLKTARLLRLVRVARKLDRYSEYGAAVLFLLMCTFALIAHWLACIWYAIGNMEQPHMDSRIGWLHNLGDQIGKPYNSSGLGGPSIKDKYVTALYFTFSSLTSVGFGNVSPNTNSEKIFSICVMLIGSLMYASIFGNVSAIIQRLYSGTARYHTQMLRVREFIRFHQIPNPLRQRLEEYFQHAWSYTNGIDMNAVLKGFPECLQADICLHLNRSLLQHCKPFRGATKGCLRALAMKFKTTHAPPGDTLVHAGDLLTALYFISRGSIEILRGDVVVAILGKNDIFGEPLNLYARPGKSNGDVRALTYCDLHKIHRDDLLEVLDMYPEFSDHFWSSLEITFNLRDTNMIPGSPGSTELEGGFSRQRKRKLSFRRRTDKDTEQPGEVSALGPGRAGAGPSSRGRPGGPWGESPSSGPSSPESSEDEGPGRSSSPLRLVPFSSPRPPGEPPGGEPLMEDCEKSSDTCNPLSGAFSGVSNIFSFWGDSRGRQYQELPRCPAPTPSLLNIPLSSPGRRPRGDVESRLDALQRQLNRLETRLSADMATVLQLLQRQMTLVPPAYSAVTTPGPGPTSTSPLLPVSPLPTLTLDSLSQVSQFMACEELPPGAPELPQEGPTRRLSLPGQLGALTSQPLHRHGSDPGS
row,SMILES,"hERG current change (%, negative = inhibition) at 1uM [%]"
1,COCCCNC(=O)c1cc2c(=O)n(C)c3ccccc3c2n1C,-8.02
2,COc1ccc(-n2c(SCC(=O)Nc3nc(C)cs3)nnc2-c2ccoc2C)cc1,-85
3,O=C(C[n+]1cccc(NC(=O)c2ccccc2)c1)c1cccc([N+](=O)[O-])c1.[Br-],-39.6
4,COc1ccccc1C(=O)NNC(=O)c1ccccc1,9.59
5,O=C(NCc1n[nH]c(=S)n1-c1cccc(Cl)c1)c1ccc(S(=O)(=O)N2CCCCC2)cc1,13.6
6,Cc1cccc(C(=O)NC(=S)Nc2ccccc2C(=O)O)c1,6.08
7,COCCCNCCCCOc1ccc(Br)cc1Cl.O=C(O)C(=O)O,-61.5
8,CC(C)CN(C(=O)CN1CCN(S(=O)(=O)c2ccccc2)CC1)c1c(N)n(CC(C)C)c(=O)[nH]c1=O,-2.18
9,CC1(C)Cc2c(cnn2-c2cccc(F)c2)C(NC(=O)c2csnn2)C1 (stereo not shown),-85
10,CCN(CC)CCn1c(SCC(=O)NCc2ccco2)nc2c(sc3ccccc32)c1=O,-50.4
11,O=c1cc(CS(=O)(=O)c2ccccc2)nc(-c2ccncc2)[nH]1,11.3
12,Cc1nc2c(n1C1CCCCC1)C(=O)c1ccccc1C2=O,19.1
13,COc1ccc(OC)c(/C=N/N(C)c2ccccc2)c1,12.4
14,CCOCCn1c(=O)c2c(nc3n2CC(C)CN3CCc2ccccc2)n(C)c1=O (stereo not shown),-58.9
15,CC(C)c1cc(NCCCN2CCOCC2)n2c(nc3ccccc32)c1C#N,-55.7
16,CCCCCn1c(=O)c(C(=O)c2ccccc2)nc2ccccc21,-52.5
17,Cc1occc1-c1nnc(SCC(=O)NC2CCCC2)n1C,13.5
18,CCOc1ccc(CN2CCN(C(=O)c3ccccc3)CC2)cc1,-1.03
19,Cc1ccc(CN2CCN(Cc3ccc(OCCO)cc3)CC2CCO)o1 (stereo not shown),1.83
20,Cc1sc(NC(=O)c2ccccc2F)c(CN2CCCCC2)c1C,9.65
21,Cc1cc2nnn(-c3nnc(-c4ccccc4)c4ccccc34)c2cc1C,5.53
22,CCOC(=O)C1(CCOc2ccccc2)CCN(Cc2cccc(OC)c2)CC1,-24.4

row,SMILES,"hERG current change (%, negative = inhibition) at 1uM [%]"
1,Cc1ccc(-c2c[n+]3c(n2-c2ccccc2)CCC3)cc1.[Br-],1.57
2,Cc1ccc(-c2csc(NC(=S)NC(=O)/C=C/c3ccco3)n2)cc1,23.2
3,CCOCCn1c(SC(C)C(C)=O)nc2c1c(=O)[nH]c(=O)n2C (stereo not shown),-0.132
4,O=C(CCCc1ccccc1)N1CCN(C2CCCCC2)CC1,-23.6
5,Cc1ccc(NC(=O)CSc2ccc3nnc(-c4ccccn4)n3n2)cc1,5.84
6,COCCNC(=S)Nc1ccc2nc(N3CCN(C)CC3)cc(C)c2c1,9.02
7,COc1cc2c(cc1OC)/C(=C/C#N)NC(C)(C)C2,7.09
8,Cn1c(CN2CCN(C(=O)c3ccccc3)CC2)nc2cc([N+](=O)[O-])ccc21,-29.6
9,Cc1nnc(NCc2n[nH]c(=O)c3ccccc23)c2ccccc12,9.65
10,COCCNC(=O)c1c[nH]n2c(=O)cc(C3CCN(C(=O)OC(C)(C)C)CC3)nc12,9.37
11,COc1cccc(CC2(CO)CCCN(Cc3ccc(CN4CCCCC4)s3)C2)c1 (stereo not shown),0.717
12,CC(C)CC(=O)C1CCCN(C(=O)c2ccc3oc(Cc4ccccc4)nc3c2)C1 (stereo not shown),11.9
13,Cc1ccccc1OCC(O)CN1CCN(CC(O)COc2ccccc2C)CC1 (stereo not shown),-50.4
14,O=C(O)CCC(=O)NNC(=O)c1cccs1,15.5
15,Cc1ccc(-n2c(SCC(=O)NC3CCCCC3)nc3c(c2=O)SCC3)cc1,9.81
16,O=C(NCC1CCN(Cc2ccccc2Cl)CC1)Nc1cccc(Cl)c1,-62.3
17,CCc1ccc(CN2CCC(N3CCC(C(=O)N4CCCC4)CC3)CC2)o1,-28.3
18,COc1cc(NC(=O)CCN2CCN(C/C=C/c3ccccc3)CC2)cc(OC)c1,-36.8
19,CCOc1ccc(NC(=O)CN2CCN(CC(=O)c3ccc(OC)c(OC)c3)CC2)cc1,-56.3
20,O=C(O)c1ccc(N/N=C/c2ccncc2)cc1,10
21,CN1CCCN(CC(O)COCc2cccs2)CC1 (stereo not shown),5.43
22,Cn1c(NC(=O)c2cc(-c3ccc4c(c3)OCO4)nc3ccccc23)cc(=O)n(C)c1=O,2.87

row,SMILES,"hERG current change (%, negative = inhibition) at 1uM [%]"
1,CC(C)Cn1c(SCC(=O)N(C)C2CCS(=O)(=O)C2)nc2cc(Cl)ccc2c1=O (stereo not shown),4.62
2,COc1ccc(NC(=O)CN2CCN(CC#N)CC2)cc1,-44.9
3,Cc1cccc(C)c1OCC(O)CN1CCc2ccccc2C1.Cl (stereo not shown),-24.3
4,COc1ccccc1N1CCN(CCCCNC(=O)c2ccc3ccccc3c2)CC1.Cl,-75.8
5,O=C(/C=C/c1ccccc1)NC(=S)Nc1ncccn1,14.1
6,CN1C(CC(O)c2ccccc2)CCCC1CC(O)c1ccccc1.Cl (stereo not shown),-46.3
7,O=C(NCc1ccccc1Cl)C1CCN(S(=O)(=O)c2ccc(-n3cnnn3)cc2)CC1,-3.01
8,CCCc1c(C)[nH]c2nc3ccccc3n2c1=O,11.4
9,O=C(NCCN1CCN(Cc2ccccc2)CC1)c1ccc(CS(=O)(=O)c2ccc(Br)cc2)o1,-50.5
10,CCOC(=O)N1CCN(C(=O)CSCC(=O)Nc2nc(-c3ccc(C)cc3)cs2)CC1,1.87
11,COc1cccc(S(=O)(=O)NCC(=O)N2CCCCCC2)c1,25
12,CC(=O)N1CCC(C(=O)NC2CC(C)(C)Cc3c2cnn3-c2ccc(F)cc2)CC1 (stereo not shown),-11.3
13,CCOC(=O)C1(CCOc2ccccc2)CCN(Cc2ccc(NC(C)=O)cc2)CC1,-38.6
14,CCOC(=O)c1cccc(NC(=O)CCNS(=O)(=O)c2cc(Br)cnc2N)c1,14.4
15,CC1(C(=O)NC(=S)N(Cc2ccccc2)c2ccccn2)CC1(Cl)Cl (stereo not shown),12.4
16,COc1ccc(OCCC(=O)c2ccc(OC)cc2)cc1,4.68
17,C=CCNC(=O)c1c(Cl)cccc1Cl,6.34
18,COC(=O)c1cc2ccsc2n1CC(=O)Nc1ccc(N(C)C)cc1,5.25
19,Cc1ccccc1C(=O)N1CCC(C(=O)Nc2ccc(C)c(S(=O)(=O)N3CCCCC3)c2)CC1,2.28
20,Cc1ccc(S(=O)(=O)N2CCC(C(=O)N3CCC3)CC2)cc1,11.3
21,CCS(=O)(=O)N1Cc2ccccc2CC1C(=O)Nc1ncc(C)s1 (stereo not shown),7.83
22,CCOc1ccc(N(CC(=O)Nc2ccc(F)c(F)c2)S(=O)(=O)c2c(C)noc2C)cc1,2.37

row,SMILES,"hERG current change (%, negative = inhibition) at 1uM [%]"
1,CN(Cc1ccccc1)S(=O)(=O)c1cc2c3c(c1)CCN3C(=O)CC2,6.98
2,CCn1c(=NC(=O)CSCC(=O)Nc2nccs2)sc2ccccc21,2.45
3,O=C(CN1CCN(C(=O)c2cncn2-c2ccc(F)cc2)CC1)Nc1ccccc1C(F)(F)F,-68.3
4,COc1ccc(CN2CCN(Cc3ccccc3C(F)(F)F)CC2)c(OC)c1.O=C(O)C(=O)O,-39.5
5,CCN(CC)CCNS(=O)(=O)c1ccc2[nH]cc(C(=O)O)c(=O)c2c1,10.9
6,CC(=O)Nc1ccc(S(=O)(=O)NC2(C(F)(F)F)NC(=O)N(c3ccccc3F)C2=O)cc1 (stereo not shown),19.3
7,CC(=O)N1CCN(C(=O)c2ccc(-c3cccc(C(F)(F)F)c3)o2)CC1,-19.2
8,OC1CCCN(CC(O)COc2ccc(-c3ccccc3)cc2)C1 (stereo not shown),-0.151
9,CN(C)c1ccc(CNc2nc(-c3ccccc3)nn2S(C)(=O)=O)cc1,14.6
10,CCOc1cccc(CN2CCN(CCCc3ccccc3)C(CCO)C2)c1O (stereo not shown),-54.7
11,CC(Nc1nc(N2CCNCC2)nc2ccccc12)c1ccccc1 (stereo not shown),-31.7
12,Cc1ccc(CNC(=O)c2cc3c(=O)n4ccccc4nc3n(Cc3ccco3)c2=N)cc1,-38.1
13,CN(C)CCCN(C(=O)c1ccc(C(=O)c2ccccc2)cc1)c1nc2c(F)cccc2s1,-1.61
14,CCC(=O)c1ccc(OCC(=O)OCC(=O)NC2CCCC2)cc1,14.5
15,Cc1cc(=O)nc2c3ccccc3n(CC(=O)NCCCN3CCCC3=O)n12,10.4
16,CCOc1ccc(S(=O)(=O)N(CC(=O)NCc2cccnc2)c2ccc(C)cc2)cc1,-52.4
17,Cc1cc(C)n(-c2nc(Nc3ccccc3)nc(-n3nc(C)cc3C)n2)n1,12.1
18,CCN(CC)c1ccc(/C=N/NC(=O)CNC(=O)c2ccccn2)cc1,-7.85
19,CCN(Cc1ccncc1)C(=O)c1cc(COc2c(F)cccc2F)on1,-8.09
